The record followed here is PubChem BioAssay (NCI).

About 79,000 compounds went through this panel and 15% of them were active in at least one assay; those are over-represented in the sample as a whole. Values without a mark were called inactive. Calls of active or inactive are those of the source. Cut-off read from the data, not from the text of the source: active = growth inhibition above about 70%; inactive = the rest.

Assay [1] can be described thus: NCI Yeast Anticancer Drug Screen. Data for the rad50 strain (AID 155).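 Note: 0% = growth of vehicle-only cultures of the same strain.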 To be noted: S. cerevisiae rad50 strain growth inhibition; at 50.0 µM; hits give high values. The method in brief:
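Inhibition values express reduced yeast growth in compound-treated cultures relative to vehicle-treated controls.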

Assay [2] in a line: NCI Yeast Anticancer Drug Screen. Data for the mec2-1 strain (AID 157). The settings on record: S. cerevisiae mec2-1 strain, at 50.0 µM, hits give high values. In a few lines:
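Strain: mec2-1 (DNA repair/cell cycle alteration). Compound exposure, then growth measured; inhibition expressed relative to vehicle.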

A short description of assay [3]: NCI Yeast Anticancer Drug Screen. Data for the sgs1 mgt1 strain (AID 161).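 Note: 0% = growth of cultures given vehicle only.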 The settings on record: S. cerevisiae sgs1 mgt1 strain, at 50.0 µM, hits give high values. In a few lines:
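Read-out: growth inhibition vs vehicle controls. Cells: mutant yeast strain deficient in DNA damage repair.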

A short description of assay [4]: NCI Yeast Anticancer Drug Screen. Data for the cln2 rad14 strain (AID 165).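 Note: 0% = growth equal to vehicle treated cultures.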 To be noted: S. cerevisiae cln2 rad14 strain, at 50.0 µM, hits give high values. In a few lines:
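Compounds are applied to the cln2 rad14 yeast strain, and growth is then compared with that of vehicle-treated cultures to give inhibition.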

Assay [5] is described as follows: NCI Yeast Anticancer Drug Screen. Data for the bub3 strain (AID 167). To be noted: S. cerevisiae bub3 mutant strain, at 50.0 µM, hits give high values. The method in brief: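 Steps: expose the mutant yeast strain to compound; grow alongside vehicle-treated cultures; measure growth; express inhibition against the vehicle cultures.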
A short description of assay [6]: NCI Yeast Anticancer Drug Screen. Data for the mlh1 rad18 strain (AID 175). The settings on record: S. cerevisiae mlh1 rad18 strain growth inhibition; at 50.0 µM; hits give high values. The method in brief:
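Read-out is yeast growth inhibition, calculated against vehicle-only controls. The compound was applied to a strain engineered with DNA damage repair alterations.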

As to `Cc1cc([N+](=O)[O-])c2ncccc2c1`, the growth inhibition in assay [1] was -12.3%; in assay [2] it was -7.7%; in assay [3] it was -2.7%; in assay [4] it was -33%; in assay [5], -15.7%; in assay [6], -6.95%.

With `C[C@H]1C[C@H]2[C@@H]3CC[C@@]4(OCC4=O)[C@@]3(C)C[C@H](O)[C@]2(F)[C@@]2(C)C=CC(=O)C=C12`, the growth inhibition in assay [1] is -16.6%; in assay [2], -24.4%; in assay [3] it was 1.6%; in assay [4], -34.9%; in assay [5], 17.4%; in assay [6], 0.35%.

Consider `O=C1OCc2nc3c(c(-c4ccccc4C(F)(F)F)c21)C(=O)OC3`, for which the growth inhibition in assay [1] is -40.1%; in assay [2] it was -66.6%; in assay [3] it was -59.3%; in assay [4] it was -0.85%; in assay [5], -35.4%; in assay [6] it was -39%.

Regarding `O=[N+]([O-])c1ccc2[nH]c3nc4ncccc4nc3c2c1`, the growth inhibition is -3.4% in assay [1]; 3.35% in assay [2]; 4.7% in assay [3]; -20.1% in assay [4]; 0.25% in assay [5]; 0.7% in assay [6].

Regarding `COc1ccc(C(=O)C(C)(c2nc3n(c2O)C(=N)N=N3)c2nc3n(c2O)C(=N)N=N3)cc1` (stereo unspecified), the growth inhibition in assay [1] was -8.8%; in assay [2], 4.45%; in assay [3] it was 0.75%; in assay [4], -8.85%; in assay [5] it was 5.8%; in assay [6], -7.95%.

Take `O=C(O)C1C2CC(C(Br)C2Br)C1C(=O)O` (stereo unspecified): the growth inhibition is -6.55% in assay [1]; 0.75% in assay [2]; -21.7% in assay [3]; 9.9% in assay [4]; -5.85% in assay [5]; -12.2% in assay [6].

On to `O=C1CC(N2CCOCC2)c2ccccc21` (stereo unspecified), for which the growth inhibition in assay [1] is 30%; in assay [2], 11.1%; in assay [3], 12.6%; in assay [4], -21.1%; in assay [5], -14%; in assay [6], 14.2%.

Regarding `NC(CCC(=O)OCCn1c2ccccc2c2ccccc21)C(=O)O` (stereo unspecified), the growth inhibition in assay [1] was -1.9%; in assay [2] it was -2.4%; in assay [3], 3.3%; in assay [4] it was -2.1%; in assay [5] it was 18.1%; in assay [6], 3.95%.

Consider `O=C1OC(=O)c2ccccc21`, for which the growth inhibition was 5.25% in assay [1]; -15.2% in assay [2]; -11.4% in assay [3]; -24.8% in assay [4]; -2.2% in assay [5]; 0.05% in assay [6].

As to `O=C1Nc2ccc3c4c(ccc1c24)CC3`, the growth inhibition in assay [1] is 10.3%; in assay [2] it was -0.8%; in assay [3] it was -0.3%; in assay [4] it was -6.1%; in assay [5], 10.7%; in assay [6], 16.8%.

`COc1cccc(CN(CC(=O)O)S(=O)(=O)c2ccc(C)cc2)c1`: the growth inhibition was -6.2% in assay [1]; 11.3% in assay [2]; -1% in assay [3]; -46.6% in assay [4]; -23.6% in assay [5]; 6.85% in assay [6].

`[Cl-].[Nd+3].[O-]/N=C(\c1ccccc1)c1ccccn1.[O-]/N=C(\c1ccccc1)c1ccccn1.[O-]/N=C(\c1ccccc1)c1ccccn1`: the growth inhibition in assay [1] is 50.1%; in assay [2] it was 35.4%; in assay [3] it was 42.6%; in assay [4], 25.2%; in assay [5], 47%; in assay [6] it was 58%.

For the compound `NC1=NN(O)C2=CC(Br)C=CC2=N1` (stereo unspecified), the growth inhibition in assay [1] was 10.3%; in assay [2] it was -7.4%; in assay [3], 11.6%; in assay [4], 7.55%; in assay [5] it was 43.1%; in assay [6], 22.4%.

Take `CC1(C)CCC(=O)OC1C[N+](=O)[O-]` (stereo unspecified): the growth inhibition is 39.8% in assay [1]; -10.8% in assay [2]; 24.2% in assay [3]; 11.8% in assay [4]; 0.3% in assay [5]; 39.4% in assay [6].

In the case of `Fc1ccc(CSC(=S)Nc2ccc(I)cc2)cc1`, the growth inhibition in assay [1] was 98.8% (active); in assay [2], 99.2% (active); in assay [3], 99.2% (active); in assay [4], 99.2% (active); in assay [5], 98.7% (active); in assay [6] it was 99% (active).

In the case of `C=C(Cl)COc1ccc(C(=O)c2ccccc2)cc1`, the growth inhibition in assay [1] is -4.5%; in assay [2], -9%; in assay [3], -6.5%; in assay [4], -64%; in assay [5] it was -7.25%; in assay [6] it was -14.9%.

Regarding `CN(C)S(=O)(=O)N1CCOCC1`, the growth inhibition in assay [1] was 9.3%; in assay [2], -6.65%; in assay [3] it was -1.15%; in assay [4], 11.2%; in assay [5], -2.8%; in assay [6], 4.8%.

Take `CC(=O)Nc1ccc(S(=O)(=O)NNC(=O)NNS(=O)(=O)c2ccc(NC(C)=O)cc2)cc1`: the growth inhibition is -6.15% in assay [1]; -7.2% in assay [2]; -11.5% in assay [3]; 2.5% in assay [4]; -7% in assay [5]; -10.4% in assay [6].

For `CN(C)N=Nc1ccc(C(=O)N/N=C/c2ccccc2[N+](=O)[O-])cc1`, the growth inhibition is -13.8% in assay [1]; 1.2% in assay [2]; -16.6% in assay [3]; -18.2% in assay [4]; -14.7% in assay [5]; -40.8% in assay [6].

As for `CCOC(=O)C1(C(=O)OCC)CCCN1C(=O)[C@H](CNC(=O)OC(C)(C)C)NC(=O)OCc1ccccc1`, the growth inhibition was 32.1% in assay [1]; 12.8% in assay [2]; -10.9% in assay [3]; -0.45% in assay [4]; -30.1% in assay [5]; -79.8% in assay [6].

`Nc1ccc(F)cc1C(F)(F)F`: the growth inhibition in assay [1] is 6.65%; in assay [2] it was -45%; in assay [3] it was -4.55%; in assay [4] it was -7.75%; in assay [5], -8.05%; in assay [6], 23%.
